# PubChem BioAssay (NCATS)
# A number with no mark means an inactive call. Results filed as inconclusive are left out. Entries that show only a call come without a potency. The source made the active and inactive calls. Unless noted, calls follow the shape of the dose curve; as a rule, active = well fitted curve in the direction sought with a large enough effect; inconclusive = small, poorly fitted or top-dose-only effect, or another doubt; inactive = no such curve, though single readings can be large; an effect the other way counts as inactive or inconclusive.
# Key:
# [1] = molecular target: Ubiquitin carboxyl-terminal hydrolase 1 (Homo sapiens) (UniProt O94782); assay: Inhibitors of USP1/UAF1: Pilot qHTS (AID 504865);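 also: rhodamine fluorescence freed from ubiquitin-rhodamine substrate followed over time; top concentration of the series differs between compounds; nearly all actives have a fitted effect of over 35% in size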
# Chain of Ubiquitin carboxyl-terminal hydrolase 1 (Homo sapiens) (O94782 whole entry, looked up): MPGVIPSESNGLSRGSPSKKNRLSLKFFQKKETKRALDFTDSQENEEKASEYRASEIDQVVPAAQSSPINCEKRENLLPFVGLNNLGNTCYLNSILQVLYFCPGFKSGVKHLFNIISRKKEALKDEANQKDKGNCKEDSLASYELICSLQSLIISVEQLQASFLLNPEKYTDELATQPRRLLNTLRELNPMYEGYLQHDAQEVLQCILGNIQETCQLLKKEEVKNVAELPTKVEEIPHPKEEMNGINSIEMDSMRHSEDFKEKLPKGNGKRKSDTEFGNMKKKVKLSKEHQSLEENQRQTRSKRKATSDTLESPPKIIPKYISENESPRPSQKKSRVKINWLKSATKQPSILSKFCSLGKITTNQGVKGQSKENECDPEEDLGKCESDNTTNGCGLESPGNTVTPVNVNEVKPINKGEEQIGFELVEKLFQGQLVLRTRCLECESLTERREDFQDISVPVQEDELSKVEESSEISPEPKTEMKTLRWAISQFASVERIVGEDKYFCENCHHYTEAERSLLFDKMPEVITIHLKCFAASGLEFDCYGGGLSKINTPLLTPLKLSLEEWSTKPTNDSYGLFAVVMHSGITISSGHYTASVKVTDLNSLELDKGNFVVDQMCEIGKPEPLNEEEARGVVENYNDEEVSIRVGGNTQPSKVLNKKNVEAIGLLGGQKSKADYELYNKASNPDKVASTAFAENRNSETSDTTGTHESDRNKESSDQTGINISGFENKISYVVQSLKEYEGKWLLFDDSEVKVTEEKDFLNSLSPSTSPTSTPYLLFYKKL
# Summary of the method: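 USP1/UAF1 complex at 1 nM preincubated 15 min at room temperature with compound, then Ub-Rho substrate added at 150 nM final. Fluorescence (480/540 nm) read kinetically in 50 mM HEPES pH 7.8, 0.5 mM EDTA, 1 mM TCEP, 0.1 mg/ml BSA, 0.01% Tween-20.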
# [2] = molecular target: DNA dC->dU-editing enzyme APOBEC-3G (Homo sapiens) (UniProt Q9HC16); assay: qHTS for inhibitors of Vif-A3G interactions: Validation (AID 588379)
# Chain of DNA dC->dU-editing enzyme APOBEC-3G (Homo sapiens) (Q9HC16 whole entry, looked up): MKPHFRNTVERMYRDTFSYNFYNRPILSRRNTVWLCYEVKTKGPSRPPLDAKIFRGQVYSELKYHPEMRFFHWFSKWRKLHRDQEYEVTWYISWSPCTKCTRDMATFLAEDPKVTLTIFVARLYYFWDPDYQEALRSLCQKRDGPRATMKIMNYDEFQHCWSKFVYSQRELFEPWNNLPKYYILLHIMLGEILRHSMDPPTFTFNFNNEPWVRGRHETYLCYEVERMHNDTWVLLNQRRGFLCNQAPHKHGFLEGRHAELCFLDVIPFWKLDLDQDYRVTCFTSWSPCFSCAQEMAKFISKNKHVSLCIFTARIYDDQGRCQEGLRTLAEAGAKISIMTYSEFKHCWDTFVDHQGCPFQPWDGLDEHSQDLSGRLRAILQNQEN
# Summary of the method: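 HeLa cells stably expressing Vif and A3G-eYFP, 700 cells/well, incubated overnight at 37 deg C, then exposed to compound overnight at 37 deg C. Inhibition of Vif-mediated degradation read as increased yellow fluorescence (Ex 488/Em 500-530) by laser-scanning cytometry.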
# [3] = molecular target: Chromobox protein homolog 1 (Homo sapiens) (UniProt P83916); assay: qHTS Validation Assay for Inhibitors of HP1-beta Chromodomain Interactions with Methylated Histone Tails (AID 488953);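 also: loss of AlphaScreen luminescence from HP1-beta binding biotinylated H3K9me3 peptide; series mostly up to about 110 µM; nearly all actives have a fitted effect of over 50% in size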
# Chain of Chromobox protein homolog 1 (Homo sapiens) (P83916 whole entry, looked up): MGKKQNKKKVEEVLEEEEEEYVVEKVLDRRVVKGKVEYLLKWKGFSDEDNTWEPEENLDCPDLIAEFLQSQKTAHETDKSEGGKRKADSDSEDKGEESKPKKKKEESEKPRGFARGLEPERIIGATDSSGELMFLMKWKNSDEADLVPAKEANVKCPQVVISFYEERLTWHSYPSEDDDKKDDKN
# Summary of the method: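 HP1-beta (50 nM) preformed 30 min with biotinylated H3(1-18)K9me3 peptide (50 nM) in PBS pH 7.4, 0.01% Tween-20. Compounds added for 30 min at room temperature. Complex disruption read by AlphaScreen with streptavidin donor/nickel chelate acceptor beads (10 ug/mL each).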
# [4] = molecular target: Methanococcus maripaludis chaperonin (MmCpn) (UniProt Q6LX38); assay: High-Throughput Screening for Modulators of Cytosolic Chaperonin Activity: MmCpn Primary Screen (AID 488978);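 also: 50 nM MmCpn enzyme hydrolysing 30 µM ATP at 37 °C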
# Chain of Methanococcus maripaludis chaperonin (MmCpn) (Q6LX38 1-543): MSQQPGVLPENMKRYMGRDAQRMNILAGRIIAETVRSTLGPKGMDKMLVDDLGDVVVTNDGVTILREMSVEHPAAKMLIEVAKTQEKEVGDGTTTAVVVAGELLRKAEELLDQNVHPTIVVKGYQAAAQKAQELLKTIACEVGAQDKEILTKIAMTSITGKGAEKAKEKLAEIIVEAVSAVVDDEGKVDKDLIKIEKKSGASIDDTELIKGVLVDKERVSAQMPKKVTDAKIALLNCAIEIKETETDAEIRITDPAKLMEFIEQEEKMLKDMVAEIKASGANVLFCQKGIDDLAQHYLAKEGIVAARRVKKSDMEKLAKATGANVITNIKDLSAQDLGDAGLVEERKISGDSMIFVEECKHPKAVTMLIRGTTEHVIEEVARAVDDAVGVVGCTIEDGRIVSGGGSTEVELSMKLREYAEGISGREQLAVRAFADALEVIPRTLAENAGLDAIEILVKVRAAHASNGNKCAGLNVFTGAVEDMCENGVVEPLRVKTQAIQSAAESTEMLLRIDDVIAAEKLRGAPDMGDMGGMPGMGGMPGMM
# Summary of the method: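 MmCpn at 50 nM final was preincubated 5 min at RT with compound. ATP was then added at 30 uM final for 10 min at 37 C. ADP formed was detected by Transcreener HTRF (665/590 nm).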
# [5] = molecular target: D(1A) dopamine receptor (Homo sapiens) (UniProt P21728); assay: HTS Assay for Allosteric Agonists of the Human D1 Dopamine Receptor: Primary Screen for Agonists (AID 488981)
# Chain of D(1A) dopamine receptor (Homo sapiens) (P21728 whole entry, looked up): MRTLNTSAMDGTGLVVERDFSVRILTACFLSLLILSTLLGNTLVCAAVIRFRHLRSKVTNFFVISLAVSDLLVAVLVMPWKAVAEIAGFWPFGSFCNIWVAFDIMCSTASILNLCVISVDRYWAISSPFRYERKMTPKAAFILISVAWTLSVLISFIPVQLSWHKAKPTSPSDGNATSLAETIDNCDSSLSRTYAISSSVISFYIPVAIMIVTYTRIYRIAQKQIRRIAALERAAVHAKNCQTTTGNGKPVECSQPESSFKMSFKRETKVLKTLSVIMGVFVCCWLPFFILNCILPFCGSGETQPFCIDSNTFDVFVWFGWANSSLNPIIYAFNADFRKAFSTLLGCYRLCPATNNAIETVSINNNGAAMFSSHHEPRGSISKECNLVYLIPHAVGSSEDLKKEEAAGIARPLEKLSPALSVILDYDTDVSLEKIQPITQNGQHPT
# Summary of the method: (§1)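 Calcium flux in an inducible, force-coupled HEK293 Trex D1 line (overnight at 30 C): agonist mode is the 180 s kinetic read after compound; potentiator mode is the following 180 s read after dopamine at EC20.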
# [6] = molecular target: D(1A) dopamine receptor (Homo sapiens) (UniProt P21728); assay: HTS Assay for Allosteric Agonists of the Human D1 Dopamine Receptor: Primary Screen for Potentiators (AID 488982)
# Summary of the method: as §1
# [7] = molecular target: D(1A) dopamine receptor (Homo sapiens) (UniProt P21728); assay: HTS Assay for Allosteric Agonists of the Human D1 Dopamine Receptor: Primary Screen for Antagonists (AID 488983);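 also: calcium flux response to an EC80 dopamine challenge measured with no-wash dye; nearly all actives have a fitted effect of over 65% in size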
# Summary of the method: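 Tetracycline-induced HEK293 T-REx D1 line, force-coupled to calcium flux, read with no-wash calcium dye. Compound added after 10 s baseline, read 180 s for agonism, then EC80 dopamine added and read a further 180 s.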
# [8] = qHTS for Inhibitors of Cell Surface uPA Generation: Validation Assay (AID 493164)
# Summary of the method: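 RAW 264.7 cells (4000/well) were plated overnight, then exposed for 18 h at 37 C, 5% CO2 to compounds in a 7-point 1:5 titration (2.45 nM–38.3 uM final). Intracellular ATP was read by ATP-Lite luminescence.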
# [9] = molecular target: Peptidyl-prolyl cis-trans isomerase NIMA-interacting 1 (Homo sapiens) (UniProt Q13526); assay: qHTS Validation Assay to Find Inhibitors of Pin1 (AID 504536; active = well fitted inhibition curve with a large enough effect in the polarisation, with a control signal flat, not every such curve was filed as active; the % refers to the polarisation)
# Chain of Peptidyl-prolyl cis-trans isomerase NIMA-interacting 1 (Homo sapiens) (Q13526 whole entry, looked up): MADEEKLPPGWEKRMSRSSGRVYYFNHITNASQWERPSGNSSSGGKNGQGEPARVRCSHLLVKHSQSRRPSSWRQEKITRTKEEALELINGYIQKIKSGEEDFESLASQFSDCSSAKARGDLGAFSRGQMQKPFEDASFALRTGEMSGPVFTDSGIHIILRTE
# Summary of the method: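 Fluorescence polarization competition: compounds (titration) displace HiFluor-488-labeled Pin1-1b peptide from Pin1 (0.3 uM final) in pH 7.5 HEPES buffer with DTT, 10 min at room temperature; %Activity normalized to no-enzyme wells, curves fitted.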
# [10] = molecular target: Phosphoglycerate kinase, glycosomal (Trypanosoma brucei brucei) (UniProt P07378); assay: qHTS Validation Assay to Find Inhibitors of Phosphoglycerate Kinase (AID 504547)
# Summary of the method: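 Inhibition of the enzyme is judged by a Kinase-Glo Plus luminescent signal following a one-hour incubation at room temperature. Because 1,3-BPG is unstable, it is made in situ by GAPDH at 100nM final; no-PGK wells define the baseline.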
# [11] = molecular target: phosphoglycerate mutase (Leishmania major) (UniProt Q4Q090); assay: qHTS Validation Assay to Find Inhibitors of Phosphoglycerate Mutase (AID 504548); also: series mostly up to about 58 µM
# Summary of the method: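 Luminescent end-point read-out via Kinase-GloPlus after a 10-minute development. Reaction: 1.25nM Leishmania major PGAM with substrate and compound, 45 minutes at room temperature in TEA buffer (pH 7.6) with MgCl2 and Tween-20.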
# [12] = qHTS for Inhibitors of ATXN expression: Validation (AID 588378); also: potency is read from the fitted curve at half-maximal effect; nearly all actives have a fitted effect of over 75% in size
# Summary of the method: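 HEK293 cells carrying ATXN2-firefly luciferase reporter, treated with compound 24 h at 37 °C. Viability read first by CellTiter-Fluor (405/525 nm), then reporter expression by Bright-Glo luminescence; controls were a known ATXN2 expression inhibitor and a luciferase inhibitor.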
# [13] = molecular target: Transient receptor potential cation channel subfamily V member 1 (Homo sapiens) (UniProt Q8NER1); assay: HTS Assay for Compounds that Act as Enhancers of the Vanilloid Receptor 1 (AID 488979)
# Chain of Transient receptor potential cation channel subfamily V member 1 (Homo sapiens) (Q8NER1 whole entry, looked up): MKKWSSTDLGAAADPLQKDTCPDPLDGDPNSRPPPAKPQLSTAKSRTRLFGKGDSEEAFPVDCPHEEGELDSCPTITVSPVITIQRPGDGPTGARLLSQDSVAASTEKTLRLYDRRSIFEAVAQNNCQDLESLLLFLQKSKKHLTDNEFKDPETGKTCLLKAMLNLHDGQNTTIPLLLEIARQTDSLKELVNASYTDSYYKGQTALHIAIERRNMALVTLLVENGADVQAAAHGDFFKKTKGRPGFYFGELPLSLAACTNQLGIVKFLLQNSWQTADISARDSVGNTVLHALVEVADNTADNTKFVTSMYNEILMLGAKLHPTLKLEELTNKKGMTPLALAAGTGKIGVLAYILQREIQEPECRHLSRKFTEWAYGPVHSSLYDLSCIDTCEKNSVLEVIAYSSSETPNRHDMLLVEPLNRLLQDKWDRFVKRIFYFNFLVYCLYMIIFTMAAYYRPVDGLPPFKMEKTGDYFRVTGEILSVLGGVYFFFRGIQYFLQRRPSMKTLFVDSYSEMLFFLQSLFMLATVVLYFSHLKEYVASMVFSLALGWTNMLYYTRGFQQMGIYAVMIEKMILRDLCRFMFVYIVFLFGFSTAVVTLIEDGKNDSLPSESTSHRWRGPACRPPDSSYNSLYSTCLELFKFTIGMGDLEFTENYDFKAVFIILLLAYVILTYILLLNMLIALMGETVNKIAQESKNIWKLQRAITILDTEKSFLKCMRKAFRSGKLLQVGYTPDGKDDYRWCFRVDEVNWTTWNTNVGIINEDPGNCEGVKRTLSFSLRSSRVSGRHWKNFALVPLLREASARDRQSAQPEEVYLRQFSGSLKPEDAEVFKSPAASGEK
# Summary of the method: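 Calcium influx kinetics via Fluo-8 (480/520 nm) in TRPV1-expressing cells, 2000/well cultured overnight at 35.5C. Compound-alone read 3 min (agonist phase), followed by EC20 capsaicin challenge for 2 min (enhancer phase).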
# [14] = molecular target: Thyrotropin receptor (Homo sapiens) (UniProt P16473); assay: qHTS Assay for Antagonists of the Thyroid Stimulating Hormone Receptor (AID 488980); also: series mostly up to about 58 µM
# Chain of Thyrotropin receptor (Homo sapiens) (P16473 whole entry, looked up): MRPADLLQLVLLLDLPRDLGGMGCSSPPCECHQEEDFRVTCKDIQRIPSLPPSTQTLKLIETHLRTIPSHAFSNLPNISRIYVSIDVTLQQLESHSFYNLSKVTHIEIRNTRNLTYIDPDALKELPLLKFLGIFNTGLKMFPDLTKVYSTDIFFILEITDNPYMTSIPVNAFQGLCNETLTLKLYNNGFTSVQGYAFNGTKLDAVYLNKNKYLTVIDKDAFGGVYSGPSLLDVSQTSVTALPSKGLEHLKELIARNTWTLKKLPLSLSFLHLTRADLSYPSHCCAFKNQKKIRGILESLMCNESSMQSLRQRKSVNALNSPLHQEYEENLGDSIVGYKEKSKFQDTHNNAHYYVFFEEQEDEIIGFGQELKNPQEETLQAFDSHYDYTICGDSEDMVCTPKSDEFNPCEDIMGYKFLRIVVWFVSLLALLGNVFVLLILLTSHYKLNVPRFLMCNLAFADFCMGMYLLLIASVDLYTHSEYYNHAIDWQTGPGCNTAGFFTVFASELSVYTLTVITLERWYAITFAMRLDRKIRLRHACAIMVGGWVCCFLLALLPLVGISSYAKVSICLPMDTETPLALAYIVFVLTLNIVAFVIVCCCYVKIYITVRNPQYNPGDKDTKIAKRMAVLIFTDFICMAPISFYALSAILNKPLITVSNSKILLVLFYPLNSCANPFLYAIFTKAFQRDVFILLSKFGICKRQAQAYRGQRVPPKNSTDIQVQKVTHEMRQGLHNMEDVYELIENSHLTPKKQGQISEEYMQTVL
# Summary of the method: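 TSHR-transfected HEK293 cells (2000/well) in HEPES-buffered HBSS with 70 uM RO 20-1724 were stimulated with 4 nM TSH (EC80, final) in the presence of compound. cAMP was measured by HTRF competition after lysis and 30 min at RT.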
# [15] = molecular target: Thyrotropin-releasing hormone receptor (Homo sapiens) (UniProt P34981); assay: qHTS for Small Molecule Agonists and Allosteric Enhancers of Human TRH Receptor: Validation Screen for Agonists (AID 493127;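 active = calcium activation more than 3 SD above the typical response in the agonist read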); details: TRH receptor agonist cell assay; at 2 µM; stronger effect = higher value
# Chain of Thyrotropin-releasing hormone receptor (Homo sapiens) (P34981 whole entry, looked up): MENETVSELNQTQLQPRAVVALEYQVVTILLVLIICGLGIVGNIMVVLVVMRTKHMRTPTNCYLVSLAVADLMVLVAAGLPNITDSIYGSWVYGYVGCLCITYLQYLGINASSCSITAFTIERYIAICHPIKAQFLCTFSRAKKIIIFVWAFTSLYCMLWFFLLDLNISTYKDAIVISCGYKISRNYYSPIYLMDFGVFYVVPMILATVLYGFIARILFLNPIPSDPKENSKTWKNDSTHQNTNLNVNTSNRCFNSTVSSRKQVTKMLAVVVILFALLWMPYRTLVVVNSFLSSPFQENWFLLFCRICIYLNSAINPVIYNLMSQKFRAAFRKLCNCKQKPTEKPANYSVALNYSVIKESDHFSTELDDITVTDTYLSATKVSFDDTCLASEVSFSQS
# Summary of the method: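 TRHR cells loaded with fluo-8 calcium dye; FDSS kinetic fluorescence (Ex 480/Em 530) read at 1 s/cycle after 23 nL compound addition. Agonist-mode calcium response recorded before the 10 nM TRH (EC20) addition.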
# [16] = molecular target: Galactokinase (Homo sapiens) (UniProt P51570); assay: qHTS Validation Assay for Inhibitors of Human Galactokinase (GALK) (AID 493189)
# Chain of Galactokinase (Homo sapiens) (P51570 whole entry, looked up): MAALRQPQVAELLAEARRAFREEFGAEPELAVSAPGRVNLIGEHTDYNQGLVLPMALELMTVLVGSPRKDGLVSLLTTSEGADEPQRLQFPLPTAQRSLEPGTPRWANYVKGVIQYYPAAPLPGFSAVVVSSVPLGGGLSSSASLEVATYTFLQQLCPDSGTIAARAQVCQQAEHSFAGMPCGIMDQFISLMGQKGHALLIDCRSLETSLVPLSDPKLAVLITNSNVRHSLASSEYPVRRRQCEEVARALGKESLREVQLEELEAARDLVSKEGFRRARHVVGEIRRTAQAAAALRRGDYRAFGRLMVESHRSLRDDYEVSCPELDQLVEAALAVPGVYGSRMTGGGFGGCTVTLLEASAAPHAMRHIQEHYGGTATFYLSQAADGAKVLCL
# Summary of the method: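 GALK (5 nM) with 35 uM ATP and 100 uM galactose in HEPES pH 8.0 with MgCl2, NaCl, DTT and BSA. Reaction ran 1 h at room temperature. Residual ATP read by Kinase-Glo Plus luminescence.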
# [17] = Validation screen for small molecules that induce DNA re-replication in SW480 colon adenocarcinoma cells (AID 504364)
# Summary of the method: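 SW480 cells (250/well) exposed 48 h at 37 C, 5% CO2, then Hoechst-stained 40 min. Nuclear DNA content imaged by fluorescence scanning (405 nm excitation, 500-530 nm emission); re-replication scored as increased nuclei with elevated intensity.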
smiles,measurement,setting,value
CCCCC[C@H](O)C=C[C@H]1[C@H](O)CC(=O)[C@H]1CCCCCCC(=O)O,Potency,[1],inactive
same,outcome,[2],inactive
CCCCC(C=O)NC(=O)C(CC(C)C)NC(=O)OCc1ccccc1 (stereo not drawn),Potency,[1],inactive
same,outcome,[2],inactive
COc1ccnc(CS(=O)c2nc3ccc(OC(F)F)cc3[nH]2)c1OC (stereo not drawn),Potency,[1],inactive
C=CCc1cccc(C=NNC(=O)CN2CCN(Cc3ccccc3)CC2)c1O,outcome,[3],inactive
same,outcome,[4],inactive
same,outcome,[5],inactive
same,outcome,[6],inactive
same,outcome,[7],inactive
same,outcome,[8],inactive
same,outcome,[9],inactive
same,outcome,[10],inactive
same,outcome,[11],inactive
same,Potency,[12],3.55 µM (active)
O=c1cc(-c2ccc(O)c(O)c2)oc2cc(O)cc(O)c12,outcome,[2],inactive
Cc1ccc(NC(=O)c2cccc(N(C)C)c2)cc1NC(=O)c1ccc(O)cc1,Potency,[1],inactive
same,outcome,[2],inactive
CCNC(=O)[C@H]1O[C@@H](n2cnc3c(N)nc(NCCc4ccc(CCC(=O)O)cc4)nc32)[C@H](O)[C@H]1O,outcome,[13],inactive
same,outcome,[14],inactive
same,activation,[15],0.188%
same,outcome,[16],inactive
same,outcome,[17],inactive
O=C(O)c1nc(=O)[nH]c(=O)[nH]1,Potency,[1],inactive
CN[C@H]1[C@@H](O[C@@H]2[C@H](O[C@@H]3[C@@H](O)[C@@H](O)[C@@H](N=C(N)N)[C@@H](O)[C@@H]3N=C(N)N)O[C@H](C)[C@@]2(O)C=O)O[C@@H](CO)[C@@H](O)[C@H]1O,Potency,[1],inactive
COc1nccc(-c2c(-c3ccc(F)cc3)ncn2C2CCC(O)CC2)n1 (stereo not drawn),Potency,[1],inactive
same,outcome,[2],inactive
NS(=O)(=O)c1cc(Cl)c(Cl)c(S(N)(=O)=O)c1,Potency,[1],inactive
